Reference: PubChem BioAssay (Tox21)
Results filed as inconclusive are left out. Entries that show only a call come without a potency. The source made the active and inactive calls. The call rests on the fitted dose curve; in most records, active means well fitted cell-killing curve with a large enough effect in the repeat runs; inconclusive means weak or mixed curves, or effect the other way; inactive means flat fitted curve, though single readings scatter.

Tests used:
[1] = cAMP Responsive Elements (CRE) small molecule antagonists, cell-based qHTS assay: qHTS cell viability counter screen (AID 2060913); further: nearly all actives have a fitted effect of over 40% in size
How it was run: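 CRE-bla HEK293T cells (2,000/well, 18 h) given compound plus NKH477 0.25 uM final for 3 h at 37C; viability counter-screen by CellTiter-Glo luminescence in same wells after 30 min.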

[2] = cAMP Responsive Elements (CRE) small molecule agonists, cell-based qHTS assay: qHTS cell viability counter screen (AID 2060914);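 further: viability read after 3 h of compound exposure; nearly all actives have a fitted effect of over 50% in size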
How it was run: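 CRE-bla HEK293T cells in 10% dialyzed FBS medium were exposed to compounds for 3 h at 37C after 18 h plating. CellTiter-Glo was then added in the same wells, and luminescence was read after 30 min at room temperature.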

SMILES | Potency [1] | Potency [2]
O=C(O)c1cc(C(=O)O)c(C(=O)O)cc1C(=O)O | inactive | inactive
Cc1c(NC(C)C)c(=O)n(-c2ccccc2)n1C | inactive | inactive
COc1ccc(NC(C)=O)cc1N | inactive | inactive
O=C(O)CS | inactive | inactive
CC(COc1ccccc1)NC(C)C(O)c1ccc(O)cc1 (stereo not given) | inactive | inactive
CC[C@H]1OC(=O)[C@H](C)[C@@H](O[C@H]2C[C@@](C)(OC)[C@@H](O)[C@H](C)O2)[C@H](C)[C@@H](O[C@@H]2O[C@H](C)C[C@H](N(C)C)[C@H]2O)[C@](C)(OC)C[C@@H](C)C(=O)[C@H](C)[C@@H](O)[C@]1(C)O | inactive | inactive
C[C@@H]1O[C@@H](O[C@@H]2[C@@H](O)[C@H](OCCc3ccc(O)c(O)c3)O[C@H](CO[C@@H]3O[C@H](CO)[C@@H](O)[C@H](O)[C@H]3O)[C@H]2OC(=O)/C=C/c2ccc(O)c(O)c2)[C@H](O)[C@H](O)[C@H]1O | inactive | inactive
COc1ccc(NS(=O)(=O)c2ccc(N)cc2)nn1 | inactive | inactive
CC1(C)CO[C@@H](CC(=O)O)CN1 | inactive | inactive
C#CCN(C)CCCOc1ccc(Cl)cc1Cl | inactive | inactive
CC(C)NCC(O)COc1cccc2[nH]ccc12 (stereo not given) | inactive | inactive
COCCCN1CCC(NC(=O)c2cc(Cl)c(N)c3c2OCC3)CC1 | inactive | inactive
CC(=O)C(=O)O | inactive | inactive
CCCCc1ccc(N)cc1 | inactive | inactive
CCCCCCC1CCC(=O)O1 (stereo not given) | inactive | inactive
